CYP2C9 inhib: human CYP2C9 inhibition. AID 777. actives 20% (n = 96,000). CYP2C9 Supersomes, luciferin-H conversion, luminescence. inhibition, % at 5 µM. P11712;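 active = blocking of liver enzyme CYP2C9 beyond about 50% at 5 µM, limit read from the data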
CYP2C9 activ: increases human cytochrome P450 2C9 activity; recombinant CYP2C9, luciferin-H conversion, luminescence; stronger effect = higher value; factor 1 = untreated enzyme, 0 = blocked; P11712; actives 1.4% (n = 96,000); activation factor at 5 µM;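 active = activation factor of 2 or more for CYP2C9 at a 5 µM dose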
CYP2C19 inh: inhibitors of human CYP2C19; CYP2C19 Supersomes, luciferin-H EGE luminescence, 30 min; inhibition, % at 5 µM; actives 21% (n = 96,000);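 active = CYP2C19 inhibition above a set limit at 5 µM in the primary screen, cut at about 50% in these data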
Cav32 inh: inhibitors of human Cav3.2 T-type calcium channel; O95180; Cav3.2-expressing cells, Fluo-4 calcium fluorescence FDSS; stronger effect = lower value; B-score at 10 µM; actives 4% (n = 100,000);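 active = single-dose well whose peak fluorescence ratio is a statistical outlier from its plate by either plate-standardised score or position-corrected B-score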
CYP2C19 act: activators of human cytochrome P450 2C19; P33261; recombinant CYP2C19, luciferin-H EGE luminescence; stronger effect = higher value; 0 = fully inhibited enzyme, 1 = untreated enzyme; activation factor at 5 µM; 96,000 tested, under 10 active;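 active = activation factor of at least 2 at 5 µM in the primary screen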
Of the large screens only hits and unclear results are named; the others gave an inactive call. The list is not random: actives were taken first. Their share in the collection is about 27%.

CCCN(CCO)Cc1cccc(Oc2ccccc2)c1	none
C/C(=N\NS(=O)(=O)c1ccc(Cl)c([N+](=O)[O-])c1)c1ccc(C)o1	CYP2C9 inhib 88.0, CYP2C19 inh 83.1
NC(=O)c1ccsc1NC(=O)C1CC1	none (no result: CYP2C9 inhib, CYP2C9 activ, CYP2C19 inh, CYP2C19 act)
Cc1c(C(=O)Nc2ccc(N3CCOCC3)cc2)oc2ccccc12	none
Cc1cccc(N2CCN(C(=O)CCNS(=O)(=O)c3ccc4c(c3)CCC(=O)N4)CC2)c1C	CYP2C9 inhib 58.5
COC(=O)c1cccc(NC(=O)CSc2nnc(COc3ccccc3)n2C)c1	none
CN1CCc2nc(SCCOc3ccccc3)c(C#N)cc2C1	CYP2C19 inh 91.2
O=C(Cc1c(F)cccc1Cl)N1CCCC1	none
Brc1ccc(-c2noc(CCc3ccccc3)n2)cc1	none (no result: CYP2C9 inhib, CYP2C9 activ, CYP2C19 inh, CYP2C19 act)
c1ccc(C(c2nnnn2Cc2cccs2)N2CCN(C3CCCC3)CC2)cc1 (configuration not stated)	none
COc1ccccc1CCn1c(N)c(C#N)c2nc3ccccc3nc21	CYP2C9 inhib 55.4
N#CC1=C(SCC(=O)Nc2ccccc2)NC(=O)CC1c1ccco1 (configuration not stated)	none (no result: CYP2C9 inhib, CYP2C9 activ, CYP2C19 inh, CYP2C19 act)
CC1=C(C(=O)OC(C)C)C(C2CC=CCC2)NC(=O)N1 (configuration not stated)	CYP2C19 inh 64.7
COc1ccccc1N1CSC2=C(C#N)C(c3ccc(SC)cc3)CC(=O)N2C1 (configuration not stated)	CYP2C9 inhib 88
CCOC(=O)C1=C(O)c2ccccc2C(=O)/C1=C\c1ccc(CC)cc1	CYP2C9 inhib 97, CYP2C19 inh 89
CCOC(=O)CSC1=Nc2ccccc2C2=NC(CC(=O)NCc3cccs3)C(=O)N12 (configuration not stated)	CYP2C9 inhib 65 (no result: Cav32 inh)
O=C(CCCO)c1ccc2c(c1)OCCO2	none
O=C(c1cccc(F)c1)N1CCN(CC2CC3C=CC2C3)CC1 (configuration not stated)	CYP2C19 inh 89.9
O=c1c2c3nc4ccccc4nc3n(Cc3ccccc3)c2ncn1Cc1ccco1	CYP2C9 inhib 61
CC1CCCCC1NC(=O)C1CCN(S(=O)(=O)c2cccc3nsnc23)CC1 (configuration not stated)	none
Cc1ccccc1OCC1Cc2c(nc(N)c(C#N)c2N)O1 (configuration not stated)	none
Cc1cccc(-n2c(SCC(=O)Nc3nnc(C)s3)nnc2-c2ccoc2C)c1	none
Cn1nccc1C(=O)N1CCN(c2ccc(F)cc2)CC1	none (no result: CYP2C9 inhib, CYP2C9 activ, CYP2C19 inh, CYP2C19 act)
O=C(O)c1ccc(Cl)c(S(=O)(=O)NCc2ccco2)c1	none
COc1cccc(CNc2nc3ccccc3n2CCN2CCCCC2)c1	CYP2C9 inhib 52
Cc1nn(-c2ccccc2)c(Oc2ccc(F)cc2)c1/C=N/n1cnnc1	CYP2C9 inhib 60, CYP2C19 inh 56
Cc1[nH]n(C(C)(C)C)c(=O)c1Sc1ccc(Cl)cc1	CYP2C9 inhib 54, CYP2C19 inh 54
CC1(OC(=O)c2cccs2)C(=O)C=C2C=C(c3ccc(C#N)cc3)OC=C2C1=O (configuration not stated)	none (no result: CYP2C9 inhib, CYP2C9 activ, CYP2C19 inh, CYP2C19 act)
Cc1ccc(Nc2nc(C(=O)N3CCC(C(=O)NCCN4CCOCC4)CC3)cs2)cc1	none
COC(=O)c1cc(-c2ccccc2)sc1NC(=O)CN1C(=O)c2ccccc2C1=O	none
CCOC(=O)C1=C(CC)Nc2ccccc2N=C1NC(=O)Nc1ccc(Cl)c(Cl)c1	CYP2C9 inhib 94.3, CYP2C19 inh 58.5
COc1cc(NC(=O)CSc2nc3ccccc3c(=O)n2C)ccc1NC(=O)c1ccco1	none
Cc1ccc(S(=O)(=O)N2CCOCC2)cc1C(=O)N1c2ccccc2Sc2ccccc21	CYP2C9 inhib 61, Cav32 inh -4.2
N#Cc1c(C(F)(F)F)cc(-c2cccc(Cl)c2)[nH]c1=O	CYP2C9 inhib 61, Cav32 inh -2.7
O=C(CN1C(=O)CC(c2ccccc2)=Nc2ccccc21)NCc1ccccc1	none (no result: CYP2C9 inhib, CYP2C9 activ, CYP2C19 inh, CYP2C19 act)
Cc1ccc2ccc(S(=O)(=O)n3nc(C)cc3C)cc2c1	CYP2C19 inh 61.0
CN(C)/C=C(\C#N)C(=O)Nc1ccc(F)cc1	none
Cc1ccc(C2C(/C=C3/SC(=S)NC3=O)=C(c3cccs3)Oc3ccccc32)cc1 (configuration not stated)	CYP2C9 inhib 68 (no result: Cav32 inh)
COc1ccccc1C1N(c2cc(Cl)ccc2OC)C(=O)C2CCCN21 (configuration not stated)	none
Fc1ccc(Cn2c(SCc3ccc(F)c(F)c3)nnc2C(F)(F)F)cc1	CYP2C9 inhib 57, CYP2C19 inh 67, Cav32 inh -3.8
CC1=C(OC(=O)c2ccccc2)C(C)(C)C(c2ccc(Br)cc2)OC1=O (configuration not stated)	CYP2C9 inhib 60.7, Cav32 inh -7.14
Cc1ccc(NC(=O)c2ccc(CNS(=O)(=O)c3cccc(C(F)(F)F)c3)cc2)cc1	none (no result: Cav32 inh)
Cn1nc(-c2ccccc2)c(CSc2ccccc2)c1Cl	none
CCNc1oc(COc2cccc(C)c2)nc1C#N	CYP2C9 inhib 50.9, CYP2C19 inh 97.8
Cc1cc(C)nc(SCNC(=O)c2ccc(F)cc2)n1	CYP2C19 inh 62
Fc1ccc(COc2ccc(/C=N/n3cnnc3)cc2)cc1	CYP2C9 inhib 92, CYP2C19 inh 92
CCOc1ccc(OCC)c(NC(=O)C2C3C=CC(O3)C2C(=O)NCc2ccco2)c1 (configuration not stated)	CYP2C19 inh 51
Cc1ccc(N(Cc2cc(=O)[nH]c3ccccc23)C(=O)c2ccco2)cc1	none
Nn1cc(-c2ccccc2)nc1SCC(=O)N1CCN(S(=O)(=O)c2ccc3ccccc3c2)CC1	none
Cc1ccc2nc(C3CCN(S(=O)(=O)c4ccc5ccccc5c4)CC3)[nH]c2c1	CYP2C9 activ 3
COc1cccc(-n2nc(C(=O)Nc3ccc4c(c3)OCO4)c3ccccc3c2=O)c1	CYP2C9 inhib 90
O=[N+]([O-])c1cc(C(F)(F)F)ccc1NCCc1c[nH]c2ccc(O)cc12	CYP2C9 inhib 74.8
Cn1c(CCNC(=O)c2ccc(Cl)cc2)n[nH]c1=S	none
OC(COc1ccc2c(c1)CCC2)CN1CCN(c2ccccc2F)CC1 (configuration not stated)	CYP2C19 inh 51.4
O=C1CCCN1CCCNCC(=O)N1c2ccccc2Sc2ccccc21	none
Cc1ccc2nc(SCC(=O)Nc3ccc4sc(C)nc4c3)c(C#N)cc2c1	none
Cc1cccc(C(=O)O/N=C(\N)Cc2ccc([N+](=O)[O-])cc2)c1	CYP2C19 inh 84.2, Cav32 inh -4.49
C/C=C/C=C\C(=O)Nc1cccc(C2=NOC3(C2)C[C@@H](C(N)=O)N(C(=O)c2cc([N+](=O)[O-])cc([N+](=O)[O-])c2C)C3)c1 (some centres not stated)	none (no result: CYP2C9 inhib, CYP2C9 activ, CYP2C19 inh, CYP2C19 act)
O=C(c1ccccc1F)N1CCN(CC2CC3C=CC2C3)CC1 (configuration not stated)	CYP2C19 inh 68.8
CN(C)CCCN(C(=O)c1cccs1)c1nc(-c2ccccc2)cs1	CYP2C9 inhib 74, CYP2C19 inh 92
CC(=O)Nc1nc(-c2ccc(Cl)cc2)nc(C)c1C(C)=O	none
COc1ccc(OC)c(NC(=O)C2CCN(S(=O)(=O)c3cccs3)CC2)c1	none
CCC(C)(C)n1nnnc1C(c1ccc(C)cc1)N1CCN(Cc2ccc3c(c2)OCO3)CC1 (configuration not stated)	Cav32 inh -4.44 (no result: CYP2C9 inhib, CYP2C9 activ, CYP2C19 inh, CYP2C19 act)
